# In the supplement of paper PMC10849652:
# Targets with a hit are over-represented here; the source holds about 8,800 in all. About 0.5% of all pairs of compound and target were hits. A number with no mark means an inactive call.
# Legend:
# Assay in all cases: log2 fold change, soluble protein after heating vs DMSO (PISA); higher = thermal stabilisation; K562 lysate, 10 uM; active = over 0.2 and 3.5 SD of the protein, either way, in both replicates (recomputed)
# erlotinib = compound: C#Cc1cccc(Nc2ncnc3cc(OCCOC)c(OCCOC)cc23)c1 [erlotinib]
# Procedure, shortened: (§1)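 Values give the log-two fold change in thermal stability against solvent controls, from duplicates. Crude K562 extract at 1 mg/mL protein, made by dounce homogenisation in PBS pH 7.4 with 1 mM MgCl2, was treated with 10 μM compound for 30 min. After 3 min heating across 48°C-58°C, aliquots were pooled, adjusted to 0.5% NP-40 at 4°C and centrifuged at 21,000xg for 90 min. The supernatant was measured by TMTpro 16plex LC-MS/MS with channel sums equalised.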
# [1] = compound: C/C(=N\NC(=O)C1=CC(=CC=C1)S(=O)(=O)N2CCOCC2)/C3=C(C=CC(=C3)Cl)O
# Procedure, shortened: as §1
# [2] = compound: C1=CC(=CC=C1C2=NC3=C(N2)C=C(C=C3)C(=O)N)OC4=CC=C(C=C4)Cl
# Procedure, shortened: as §1
# [3] = compound: C1=CC2=C(C=CC(=C2)/C=C\3/C(=O)NC(=NCC4=CC=CS4)S3)N=C1
# Procedure, shortened: as §1
# [4] = compound: C1=CC=C(C=C1)C2=NC(=C(N2)C3=CC=NC=C3)C4=CC(=C(C=C4)Cl)O
# Procedure, shortened: as §1
# [5] = compound: C1=CC=C2C(=C1)C3=NNC4=CC=CC(=C43)C2=O
# Procedure, shortened: as §1
# [6] = compound: C1CCN(C1)C(=O)NC2=CC=CC(=C2)NC3=NC=C(C(=N3)NCCC4=CN=CN4)Br
# Procedure, shortened: as §1
# [7] = compound: C1CN(CCC1(CC2=CC=C(C=C2)Cl)N)C3=NC=NC4=C3C=CN4
# Procedure, shortened: as §1
# IRAK-1-4 Inhibitor I = compound: C1COCCN1CCN2C3=CC=CC=C3N=C2NC(=O)C4=CC(=CC=C4)[N+](=O)[O-] [IRAK-1-4 Inhibitor I]
# Procedure, shortened: as §1
# [8] = compound: CC(=O)c1cnc2ccc(-c3cc(Cl)c(O)c(Cl)c3)nc2c1N[C@H]1CC[C@H](CN(C)C)CC1
# Procedure, shortened: as §1
# ralimetinib = compound: CC(C)(C)Cn1c(N)nc2ccc(-c3[nH]c(C(C)(C)C)nc3-c3ccc(F)cc3)nc21 [ralimetinib]
# Procedure, shortened: as §1
# [9] = compound: CC(C)(O)CC(=O)NCCn1ccc2ncnc(Nc3ccc(Oc4cccc(C(F)(F)F)c4)c(Cl)c3)c21
# Procedure, shortened: as §1
# [10] = compound: CC(C)C1=C2N=C(C=C(N2N=C1)NCC3=CC=CC=C3)NCCCCCCN
# Procedure, shortened: as §1
# [11] = compound: CC1=C(C(CC(=O)N1)C2=CC=C(C=C2)C(F)(F)F)C(=O)NC3=C(C=C4C(=C3)C=NN4)F
# Procedure, shortened: as §1
# [12] = compound: CC1=C(C2=C(C=C1)C(=O)C3=CC=CC=C3N2CCCN)C
# Procedure, shortened: as §1
# [13] = compound: CC1=C(C=C(C=C1)NC(=O)C2=CC(=CC=C2)C(C)(C)C#N)NC3=CC4=C(C=C3)N=CN(C4=O)C
# Procedure, shortened: as §1
# [14] = compound: CC1=C(C=C(C=C1)NC(=O)C2=CC(=CC=C2)N(C)C)NC(=O)C3=CC=C(C=C3)O
# Procedure, shortened: as §1
# [15] = compound: CC1=CC=C(C=C1)SC2=C3C=C(SC3=CN=C2)C(=O)N
# Procedure, shortened: as §1
# [16] = compound: C1=CC2=NC=CN=C2C=C1/C=C/3\C(=O)NC(=O)S3
# Procedure, shortened: as §1
# ibrutinib = compound: C=CC(=O)N1CCC[C@@H](n2nc(-c3ccc(Oc4ccccc4)cc3)c3c(N)ncnc32)C1 [ibrutinib]
# Procedure, shortened: as §1
# UniProt Q14203, sequence (Q14203 whole entry, looked up): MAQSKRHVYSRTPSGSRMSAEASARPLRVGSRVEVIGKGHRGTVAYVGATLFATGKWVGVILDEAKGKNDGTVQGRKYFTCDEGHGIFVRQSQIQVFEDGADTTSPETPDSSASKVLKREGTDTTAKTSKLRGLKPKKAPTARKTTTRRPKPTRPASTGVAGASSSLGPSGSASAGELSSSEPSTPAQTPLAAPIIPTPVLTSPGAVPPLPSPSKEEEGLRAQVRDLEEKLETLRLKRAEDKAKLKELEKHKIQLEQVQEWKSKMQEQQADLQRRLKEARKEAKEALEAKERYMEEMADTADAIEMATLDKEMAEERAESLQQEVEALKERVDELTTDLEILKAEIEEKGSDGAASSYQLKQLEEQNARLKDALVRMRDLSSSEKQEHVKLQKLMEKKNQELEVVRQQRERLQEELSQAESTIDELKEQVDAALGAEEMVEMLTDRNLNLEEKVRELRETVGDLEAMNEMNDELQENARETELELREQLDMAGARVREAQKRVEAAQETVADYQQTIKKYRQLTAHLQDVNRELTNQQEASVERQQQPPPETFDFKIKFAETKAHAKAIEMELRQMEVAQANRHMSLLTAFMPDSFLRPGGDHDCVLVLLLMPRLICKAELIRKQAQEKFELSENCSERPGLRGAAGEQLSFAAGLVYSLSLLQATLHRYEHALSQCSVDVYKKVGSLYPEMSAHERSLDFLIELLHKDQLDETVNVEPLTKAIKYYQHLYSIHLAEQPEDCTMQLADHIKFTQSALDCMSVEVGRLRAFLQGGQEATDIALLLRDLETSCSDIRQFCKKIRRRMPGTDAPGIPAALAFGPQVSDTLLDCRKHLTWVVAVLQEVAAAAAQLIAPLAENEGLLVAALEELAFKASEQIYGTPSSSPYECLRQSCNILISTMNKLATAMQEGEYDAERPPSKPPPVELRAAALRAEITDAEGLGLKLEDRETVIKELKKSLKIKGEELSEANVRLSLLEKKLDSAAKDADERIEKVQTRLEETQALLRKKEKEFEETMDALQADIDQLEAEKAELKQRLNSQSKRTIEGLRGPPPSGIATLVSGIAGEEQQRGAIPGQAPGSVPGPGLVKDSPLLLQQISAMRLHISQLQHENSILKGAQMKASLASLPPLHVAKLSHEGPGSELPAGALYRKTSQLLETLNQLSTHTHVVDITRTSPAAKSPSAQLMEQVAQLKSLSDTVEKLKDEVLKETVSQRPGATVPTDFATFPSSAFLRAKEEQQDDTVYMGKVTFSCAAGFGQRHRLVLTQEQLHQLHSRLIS
# UniProt O75122, sequence (O75122 whole entry, looked up): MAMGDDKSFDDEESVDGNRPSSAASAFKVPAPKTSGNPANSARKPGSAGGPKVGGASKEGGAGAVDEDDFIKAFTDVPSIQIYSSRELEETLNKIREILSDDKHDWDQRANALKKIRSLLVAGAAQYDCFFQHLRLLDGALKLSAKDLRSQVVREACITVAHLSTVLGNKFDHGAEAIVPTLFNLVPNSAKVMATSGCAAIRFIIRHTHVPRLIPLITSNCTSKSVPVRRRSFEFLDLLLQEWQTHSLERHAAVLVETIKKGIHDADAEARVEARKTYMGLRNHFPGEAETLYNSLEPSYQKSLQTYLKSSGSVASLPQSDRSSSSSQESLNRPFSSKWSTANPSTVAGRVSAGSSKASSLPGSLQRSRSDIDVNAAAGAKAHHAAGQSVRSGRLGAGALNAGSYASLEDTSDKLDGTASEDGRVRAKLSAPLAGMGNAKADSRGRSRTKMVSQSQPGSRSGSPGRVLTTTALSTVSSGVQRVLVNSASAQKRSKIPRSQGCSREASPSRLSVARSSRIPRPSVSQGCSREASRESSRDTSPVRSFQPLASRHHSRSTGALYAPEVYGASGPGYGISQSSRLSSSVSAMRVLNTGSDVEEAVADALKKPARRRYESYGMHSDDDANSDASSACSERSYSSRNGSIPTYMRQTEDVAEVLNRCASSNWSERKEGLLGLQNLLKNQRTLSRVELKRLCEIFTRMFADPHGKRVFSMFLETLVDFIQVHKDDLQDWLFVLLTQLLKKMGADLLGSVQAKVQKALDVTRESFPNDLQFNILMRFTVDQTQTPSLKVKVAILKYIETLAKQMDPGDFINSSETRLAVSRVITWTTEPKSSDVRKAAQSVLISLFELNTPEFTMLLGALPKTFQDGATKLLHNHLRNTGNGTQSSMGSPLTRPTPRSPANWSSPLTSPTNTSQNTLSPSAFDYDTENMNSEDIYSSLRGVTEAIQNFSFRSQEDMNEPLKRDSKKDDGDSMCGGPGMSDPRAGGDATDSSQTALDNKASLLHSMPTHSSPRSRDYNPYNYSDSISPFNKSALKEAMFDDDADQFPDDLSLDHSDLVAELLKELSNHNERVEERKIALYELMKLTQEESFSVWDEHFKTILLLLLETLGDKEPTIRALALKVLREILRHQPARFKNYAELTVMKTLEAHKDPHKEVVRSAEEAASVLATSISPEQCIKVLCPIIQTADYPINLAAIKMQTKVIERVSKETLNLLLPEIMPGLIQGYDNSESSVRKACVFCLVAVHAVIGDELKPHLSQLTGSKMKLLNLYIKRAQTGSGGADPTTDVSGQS
# UniProt P14868, sequence (P14868 whole entry, looked up): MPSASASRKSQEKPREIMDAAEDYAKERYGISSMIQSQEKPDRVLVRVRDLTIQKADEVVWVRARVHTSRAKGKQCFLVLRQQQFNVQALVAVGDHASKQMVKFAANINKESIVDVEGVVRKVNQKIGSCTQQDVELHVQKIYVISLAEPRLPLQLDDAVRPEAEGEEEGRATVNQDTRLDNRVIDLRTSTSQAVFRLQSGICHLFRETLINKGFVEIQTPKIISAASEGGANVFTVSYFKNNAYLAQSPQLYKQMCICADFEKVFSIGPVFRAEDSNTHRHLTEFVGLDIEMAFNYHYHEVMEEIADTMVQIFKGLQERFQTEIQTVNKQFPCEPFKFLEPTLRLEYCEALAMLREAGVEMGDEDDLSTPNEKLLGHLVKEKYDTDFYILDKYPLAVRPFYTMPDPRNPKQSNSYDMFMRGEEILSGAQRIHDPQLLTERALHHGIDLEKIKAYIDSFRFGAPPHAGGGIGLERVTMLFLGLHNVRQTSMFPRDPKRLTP
# UniProt Q99704, sequence (Q99704 whole entry, looked up): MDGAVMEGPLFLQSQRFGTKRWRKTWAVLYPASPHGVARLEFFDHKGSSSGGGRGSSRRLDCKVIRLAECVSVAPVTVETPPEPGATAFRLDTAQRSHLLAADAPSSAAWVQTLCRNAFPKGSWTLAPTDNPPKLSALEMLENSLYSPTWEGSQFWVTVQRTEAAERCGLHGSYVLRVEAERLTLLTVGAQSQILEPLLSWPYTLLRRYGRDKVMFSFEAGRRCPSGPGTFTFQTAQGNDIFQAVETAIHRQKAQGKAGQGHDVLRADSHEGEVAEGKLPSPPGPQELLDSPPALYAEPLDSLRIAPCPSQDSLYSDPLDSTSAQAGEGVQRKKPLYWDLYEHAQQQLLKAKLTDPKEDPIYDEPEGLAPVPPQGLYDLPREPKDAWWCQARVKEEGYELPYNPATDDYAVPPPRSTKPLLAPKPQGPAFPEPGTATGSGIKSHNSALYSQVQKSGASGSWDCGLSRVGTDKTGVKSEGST
# UniProt Q96SQ9, sequence (Q96SQ9 whole entry, looked up): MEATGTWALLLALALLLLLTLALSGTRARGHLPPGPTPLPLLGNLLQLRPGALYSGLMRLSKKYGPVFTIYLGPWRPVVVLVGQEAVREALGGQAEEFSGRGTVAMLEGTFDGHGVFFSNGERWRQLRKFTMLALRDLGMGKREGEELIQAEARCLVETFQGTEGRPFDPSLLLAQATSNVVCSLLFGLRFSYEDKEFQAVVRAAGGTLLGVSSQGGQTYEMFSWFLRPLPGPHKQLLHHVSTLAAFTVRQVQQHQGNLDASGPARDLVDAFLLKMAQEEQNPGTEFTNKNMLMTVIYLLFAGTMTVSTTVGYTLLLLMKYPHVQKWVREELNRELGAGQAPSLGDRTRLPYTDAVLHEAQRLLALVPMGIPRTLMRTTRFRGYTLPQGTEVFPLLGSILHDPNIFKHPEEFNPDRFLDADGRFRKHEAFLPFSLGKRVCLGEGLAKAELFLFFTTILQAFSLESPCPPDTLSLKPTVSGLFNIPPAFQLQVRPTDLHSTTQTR
# UniProt Q9NQI0, sequence (Q9NQI0 whole entry, looked up): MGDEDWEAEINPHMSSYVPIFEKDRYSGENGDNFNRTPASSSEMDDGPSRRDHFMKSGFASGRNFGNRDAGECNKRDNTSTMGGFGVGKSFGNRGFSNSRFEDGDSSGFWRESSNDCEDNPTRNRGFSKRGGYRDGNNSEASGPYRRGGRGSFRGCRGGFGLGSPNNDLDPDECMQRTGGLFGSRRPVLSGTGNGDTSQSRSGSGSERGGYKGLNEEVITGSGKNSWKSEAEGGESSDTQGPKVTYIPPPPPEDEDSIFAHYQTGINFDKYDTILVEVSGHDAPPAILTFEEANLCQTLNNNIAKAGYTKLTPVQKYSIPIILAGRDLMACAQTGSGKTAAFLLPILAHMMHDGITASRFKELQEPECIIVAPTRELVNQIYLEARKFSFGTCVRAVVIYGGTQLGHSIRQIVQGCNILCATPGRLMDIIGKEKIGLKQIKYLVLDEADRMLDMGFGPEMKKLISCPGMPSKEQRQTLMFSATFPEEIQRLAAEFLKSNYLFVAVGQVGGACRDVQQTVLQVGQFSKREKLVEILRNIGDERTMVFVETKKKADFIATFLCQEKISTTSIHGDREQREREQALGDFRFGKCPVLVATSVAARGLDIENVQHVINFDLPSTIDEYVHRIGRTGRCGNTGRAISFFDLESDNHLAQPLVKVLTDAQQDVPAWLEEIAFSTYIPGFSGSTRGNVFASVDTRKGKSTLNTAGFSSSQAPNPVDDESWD
# UniProt P24311, sequence (P24311 whole entry, looked up): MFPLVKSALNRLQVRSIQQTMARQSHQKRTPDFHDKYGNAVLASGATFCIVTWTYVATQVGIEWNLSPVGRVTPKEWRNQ
Target,log2 fold change (erlotinib),log2 fold change [1],log2 fold change [2],log2 fold change [3],log2 fold change [4],log2 fold change [5],log2 fold change [6],log2 fold change [7],log2 fold change (IRAK-1-4 Inhibitor I),log2 fold change [8],log2 fold change (ralimetinib),log2 fold change [9],log2 fold change [10],log2 fold change [11],log2 fold change [12],log2 fold change [13],log2 fold change [14],log2 fold change [15],log2 fold change [16],log2 fold change (ibrutinib)
COX7B (UniProt P24311),-0.024,0.026,0.009,-0.011,-0.003,0.022,-0.085,0.022,0.025,-0.016,0.014,-0.09,0.008,-0.046,-0.144,0.018,0.039,0.02,–,–
CLIC2 (UniProt O15247),0.036,0.022,-0.005,-0.03,-0.014,-0.014,0.019,0.015,0.006,-0.014,0.004,0.004,0.04,-0.01,0.018,0.005,0.006,0.001,-0.014,–
DDX4 (UniProt Q9NQI0),-0.043,0.165,-0.112,-0.028,0.114,-0.004,0.002,0.011,-0.109,-0.004,0.04,0.087,-0.032,0.008,0.1,–,-0.051,-0.026,-0.055,0.019
CYP2S1 isoform 2 (UniProt Q96SQ9),-0.026,-0.291,-0.018,-0.096,0.07,-0.123,-0.198,0.08,-0.044,0.146,0.048,0,0.061,–,-0.084,-0.028,0.07,-0.229,–,–
DOK1 (UniProt Q99704),-0.024,0.051,0.023,0.015,-0.041,-0.02,0.021,0.06,0.021,0.01,0.017,0.014,-0.029,0.137,0.018,0.017,0.014,-0.135,0.002,0.023
CNOT4 isoform 9 (UniProt O95628),0,0.005,0.015,-0.04,-0.105,0.015,0.003,-0.013,0.054,-0.019,0.043,-0.084,-0.003,–,0.032,-0.138,-0.02,0.013,0,0.052
DCP2 (UniProt Q8IU60),0.005,0.039,-0.029,-0.064,-0.007,0.001,0.025,-0.014,-0.017,-0.005,0.067,0.003,0.006,0.021,0.034,-0.043,0.081,-0.002,-0.037,-0.005
DARS (UniProt P14868),0.006,0.037,-0.039,0.027,-0.004,-0.04,-0.012,-0.024,-0.041,0.021,0.049,0.04,0.001,-0.003,0.027,-0.019,0.026,0.053,0.019,0.009
CLASP2 isoform 3 (UniProt O75122),0.032,-0.014,-0.022,-0.032,0,-0.024,-0.024,0.057,-0.012,0.004,0.019,-0.014,0.025,0.019,-0.008,0.023,0.042,0.004,-0.018,–
CNNM2 (UniProt Q9H8M5),-0.109,-0.206,0.038,0.058,-0.106,-0.029,0.045,0.201,0.098,0.004,0.31,0.348 (active),0.048,–,-0.031,-0.054,-0.157,-0.015,–,–
CLUH (UniProt O75153),-0.011,0.018,-0.006,0.051,-0.013,-0.014,-0.009,-0.005,-0.007,0.093,0.008,-0.004,-0.044,-0.01,0,-0.001,0.006,0.008,0.21,–
DNA2 (UniProt P51530),-0.019,0.071,-0.054,-0.163,-0.032,0.044,0.027,0.077,-0.033,–,0.016,0.029,-0.06,-0.007,0.002,-0.02,0.001,–,–,–
CLIP1 isoform 1 (UniProt P30622),-0.025,-0.026,0.019,-0.005,0.005,0.002,0,-0.012,0.007,-0.005,0.004,0,-0.008,-0.01,-0.016,0.006,0.003,-0.004,-0.018,–
DCTN1 isoform 4 (UniProt Q14203),-0.021,-0.166,0.065,-0.109,0.098,0.126,-0.141,0,0.02,0.089,0.114,-0.076,0.1,-0.074,-0.11,0.044,0.036,-0.029,–,–
CHFR (UniProt Q96EP1),-0.011,0.179,0.066,-0.068,-0.027,0.257,-0.023,-0.013,-0.011,0.158,0.007,-0.049,-0.047,0.003,-0.06,-0.021,0.031,0.102,–,–
DIAPH1 (UniProt H9KV28),-0.1,-0.013,-0.053,0.005,-0.164,-0.024,0.031,-0.037,0.034,0.024,-0.022,-0.106,-0.083,0.032,–,0.004,0.009,-0.03,-0.04,-0.063
